Here are results for five molecules from ChEMBL document CHEMBL3988442, “University of Dundee, Small-Polar-MMV Screening Library” (2021).

The target in test [1] is T1, Methionyl-tRNA synthetase, putative (Leishmania donovani (strain BPK282A1)) (UniProt E9BF75).
T1 sequence (whole entry): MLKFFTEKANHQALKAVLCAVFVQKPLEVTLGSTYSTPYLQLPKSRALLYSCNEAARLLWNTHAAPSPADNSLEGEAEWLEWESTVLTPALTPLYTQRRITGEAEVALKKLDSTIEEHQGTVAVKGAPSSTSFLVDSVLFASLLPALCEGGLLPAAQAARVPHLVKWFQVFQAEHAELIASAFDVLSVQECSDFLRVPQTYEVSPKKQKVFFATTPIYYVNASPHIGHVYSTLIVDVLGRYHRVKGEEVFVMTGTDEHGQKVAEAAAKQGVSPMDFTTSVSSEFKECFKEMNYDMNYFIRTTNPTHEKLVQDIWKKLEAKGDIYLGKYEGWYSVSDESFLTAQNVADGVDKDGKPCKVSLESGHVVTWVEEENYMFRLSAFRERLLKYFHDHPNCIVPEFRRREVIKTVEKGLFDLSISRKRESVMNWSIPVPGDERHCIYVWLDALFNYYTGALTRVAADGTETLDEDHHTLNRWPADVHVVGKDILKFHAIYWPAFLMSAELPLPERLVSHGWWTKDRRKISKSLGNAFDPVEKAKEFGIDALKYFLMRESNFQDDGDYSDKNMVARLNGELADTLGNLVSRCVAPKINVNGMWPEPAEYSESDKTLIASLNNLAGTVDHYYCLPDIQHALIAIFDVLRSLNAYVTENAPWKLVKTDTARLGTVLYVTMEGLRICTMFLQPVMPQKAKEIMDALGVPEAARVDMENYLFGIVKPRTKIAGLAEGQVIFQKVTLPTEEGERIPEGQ
As to the kind of experiment: Leishmania donovani Methionine tRNA synthetase (LdMetRS):v7. Dose response assay. In kind it is functional. Details: conc 80 nM, time 150 minutes.

Test [2] addresses AMP-activated protein kinase, AMPK (Homo sapiens) (UniProt P54646+O43741+P54619+Q9UGJ0+Q9Y478+Q13131+Q9UGI9). As to the kind of experiment: AMP-dependent Kinase enzyme assay. An in vitro enzyme assay that detects ADP turnover that is directly proportional to AMPK activity. This uses naive AMPK that is activated during the assay with MK-8722. Format: functional. Details: scale not given: direction of the effect not stated beside the values. The note with it: 30 µM.

Some results are limits rather than exact numbers.

Turning to `CC1CCN(c2ccc(C(=O)N3CCCC3c3ccc[nH]3)cn2)CC1` (stereo unspecified), the PXC50 in test [1] (BOTTOM 1.515439463, HILLSLOPE 1.666598775, MAX_EFFECT 83.87715931, TOP 100.0) came to 4.46; in test [1] (BOTTOM -1.123012713, HILLSLOPE 2.407877124, MAX_EFFECT 92.83154122, TOP 98.62534766), 4.49; in test [1] (BOTTOM -1.142129641, HILLSLOPE 1.640897748, MAX_EFFECT 81.18022329, TOP 100.0), 4.4; in test [1] (BOTTOM -13.95110743, HILLSLOPE 2.091757253, MAX_EFFECT 73.91304348, TOP 74.65708324) it was 4.71; in test [1] (BOTTOM -19.81350398, HILLSLOPE 1.3052719, MAX_EFFECT 84.15841584, TOP 92.57854766), 4.84. In test [2], the Percent Effect is -6.21%.
On to `COc1ccc(OC)c(C2CCN(c3ccc4cc[nH]c4n3)C2)c1` (stereo unspecified), for which the PXC50 in test [1] (BOTTOM 1.480634741, HILLSLOPE 1.299916262, MAX_EFFECT 56.52173913, TOP 100.0) is 4.07; in test [1] (BOTTOM -1.247583822, HILLSLOPE 1.089672094, MAX_EFFECT 58.06451613, TOP 100.0), 4.11; in test [1] (BOTTOM -8.715782986, HILLSLOPE 1.383269592, MAX_EFFECT 51.81518152, TOP 100.0), 4.09; in test [1] (MAX_EFFECT 37.4800638), less than 4; in test [1] (MAX_EFFECT 42.80230326), less than 4.
Regarding `COc1ccccc1C(=O)NC(c1ccccn1)[C@H]1CC[C@H](CN)CC1` (stereo partly specified), the PXC50 in test [1] (BOTTOM -1.193557467, HILLSLOPE 1.40396169, MAX_EFFECT 57.36568458, TOP 100.0) is 4.08; in test [1] (BOTTOM -5.444679276, HILLSLOPE 1.669546179, MAX_EFFECT 75.83892617, TOP 100.0), 4.3; in test [1] (BOTTOM -12.31313032, HILLSLOPE 1.366255023, MAX_EFFECT 79.86111111, TOP 100.0), 4.41; in test [1] (MAX_EFFECT 0.790513834), less than 4; in test [1] (MAX_EFFECT 6.349206349), less than 4.
For the molecule `O=C(O)CN1CCC(F)(F)C2(CCN(c3ccccc3)C2)C1` (stereo unspecified), the PXC50 is 4.25 in test [1] (BOTTOM 0.682019073, HILLSLOPE 1.183129542, MAX_EFFECT 69.01408451, TOP 100.0); 4.23 in test [1] (BOTTOM 1.497780238, HILLSLOPE 1.024260355, MAX_EFFECT 65.37037037, TOP 100.0); 4.28 in test [1] (BOTTOM -1.515302198, HILLSLOPE 0.859784414, MAX_EFFECT 63.76811594, TOP 100.0); 4.1 in test [1] (BOTTOM -4.436470638, HILLSLOPE 1.966892025, MAX_EFFECT 57.61821366, TOP 100.0); 4.54 in test [1] (BOTTOM -10.23367543, HILLSLOPE 2.537985382, MAX_EFFECT 60.54421769, TOP 60.60381795).
In the case of `Cc1cc(C)n(-c2nc(NCCCO)c3c4c(sc3n2)CCCC4)n1`, the PXC50 in test [1] (BOTTOM 0.694327114, HILLSLOPE 1.749821258, MAX_EFFECT 87.74703557, TOP 100.0) stood at 4.43; in test [1] (BOTTOM 1.783825543, HILLSLOPE 1.533717892, MAX_EFFECT 94.44444444, TOP 106.8963367), 4.59; in test [1] (BOTTOM 1.928318756, HILLSLOPE 2.074005498, MAX_EFFECT 78.73015873, TOP 100.0), 4.27; in test [1] (BOTTOM 4.876612539, HILLSLOPE 1.662902224, MAX_EFFECT 88.59060403, TOP 97.50762335), 4.61; in test [1] (BOTTOM 5.143035966, HILLSLOPE 1.849282201, MAX_EFFECT 96.18717504, TOP 100.0), 4.48.
